As usually defined, the AC50 is the midpoint of the concentration-response curve, whichever way the signal moves.

The structures appear in SMILES notation. Inconclusive results are not listed. Active and inactive are the calls of the source. How the source made its calls, unless noted: active means hit-call score of the fitted dose curve at least 0.9, where 1 is the maximum; inactive means score below 0.9.

Our source for the outcome and AC50 values is PubChem BioAssay (EPA / NIEHS).

A short description of assay [1]: ATG_NFI_CIS: Attagene CIS-FACTORIAL HepG2 Assay for human Nuclear Factor I (NFI) (AID 2282989). As to conditions: HepG2 cis-regulatory reporter, NFI response element transcription; actives raise or lower the signal. The essentials: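 Multiplexed cis-reporter system in human HepG2 cells reports native TF activity as reporter mRNA induction 24 h post-dose. Fragments labelled with 6-FAM, HpaI-digested and resolved by capillary electrophoresis; activity fitted both directions versus DMSO.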

The target of assay [2] is Myc proto-oncogene protein (Homo sapiens) (UniProt P01106). Kind of assay: ATG_Myc_CIS: Attagene CIS-FACTORIAL HepG2 Assay for human Myelocytomatosis (Myc) Proto-Oncogene Transcription Factor (AID 2282990). As to conditions: HepG2, Attagene cis-reporter transcription factor activity; actives raise or lower the signal. The essentials: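 Fluorescence intensity of reporter-specific cDNA fragments, separated by capillary electrophoresis, gives the signal. Transfected HepG2 cells carrying cis-promoter reporter constructs are incubated with compound for 24 h; DMSO serves as baseline.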
Chain of Myc proto-oncogene protein (Homo sapiens) (P01106 whole entry, looked up, the tested form may be a part): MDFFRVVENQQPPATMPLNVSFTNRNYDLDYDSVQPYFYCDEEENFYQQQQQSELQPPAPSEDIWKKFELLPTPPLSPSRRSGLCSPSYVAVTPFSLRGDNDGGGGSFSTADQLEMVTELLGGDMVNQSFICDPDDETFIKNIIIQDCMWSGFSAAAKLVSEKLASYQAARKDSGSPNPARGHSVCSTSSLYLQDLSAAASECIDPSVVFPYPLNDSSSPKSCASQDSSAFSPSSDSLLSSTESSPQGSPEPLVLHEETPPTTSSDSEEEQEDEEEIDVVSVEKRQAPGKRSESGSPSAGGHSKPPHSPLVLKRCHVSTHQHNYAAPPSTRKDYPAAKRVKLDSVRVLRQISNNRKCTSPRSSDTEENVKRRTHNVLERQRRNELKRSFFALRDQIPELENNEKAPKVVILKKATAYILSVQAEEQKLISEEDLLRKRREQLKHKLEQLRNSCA

Assay [3] can be described thus: ATG_NF_kB_CIS: Attagene CIS-FACTORIAL HepG2 Assay for human Nuclear Factor Kappa B (NF-kB) (AID 2282991). As to conditions: HepG2 Attagene cis-factorial NF-kB reporter mRNA; actives raise or lower the signal. The method in brief: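 Measures mRNA induction of an NF-kB-responsive cis-element reporter in HepG2 cells transfected with multiple reporter units, sampled 24 h post-dosing; quantified by fluorescence after RT-PCR and capillary electrophoresis, fitted for activation or inhibition against DMSO.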

The nature of assay [4]: ATG_Oct_MLP_CIS: Attagene CIS-FACTORIAL HepG2 Assay for human Octamer-Binding Transcription Factor (Oct) (AID 2282993). Particulars: HepG2 Attagene cis-factorial Oct reporter, mRNA; actives raise or lower the signal. The method in brief: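 After 24 h compound exposure, transfected HepG2 cells were lysed for total RNA; reporter-specific cDNA was PCR-amplified, fluorescently labelled and sized by capillary electrophoresis. Bidirectional curve fitting used DMSO as baseline.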

Assay [5] deals with Cellular tumor antigen p53 (Homo sapiens) (UniProt P04637). Put plainly: ATG_p53_CIS: Attagene CIS-FACTORIAL HepG2 Assay for human p53 Transcription Factor (AID 2282994). As to conditions: HepG2 p53 cis-element reporter, Attagene mRNA; actives raise or lower the signal. The method in brief:
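HepG2, transient MRTU transfection (cis promoter elements, endogenous TFs); 24 h dosing; RNA isolation, RT-PCR, 6-FAM primer extension, HpaI digest, CE fluorescence; bidirectional fit vs DMSO.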

The target in assay [6] is human Peroxisome Proliferator-activated Receptor alpha (PPARa), PPARA (gene 5465) (UniProt Q07869). Put plainly: ATG_PPARa_TRANS: Attagene TRANS-FACTORIAL HepG2 Assay for human Peroxisome Proliferator-activated Receptor alpha (PPARa) (AID 2283001; active means hit-call score of the fitted dose curve at least 0.9, where 1 is the maximum;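 on AC50: potency for gain of reporter signal over DMSO so agonist or activator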). The method in brief: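 Measures transcriptional activity of an exogenous chimeric PPARa-Gal4 protein in transiently transfected HepG2 cells after 24 h dosing. Reporter mRNA quantified via RT-PCR and capillary electrophoresis; DMSO served as negative control.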
Chain of human Peroxisome Proliferator-activated Receptor alpha (PPARa), PPARA (gene 5465) (Q07869 whole entry, looked up, the tested form may be a part): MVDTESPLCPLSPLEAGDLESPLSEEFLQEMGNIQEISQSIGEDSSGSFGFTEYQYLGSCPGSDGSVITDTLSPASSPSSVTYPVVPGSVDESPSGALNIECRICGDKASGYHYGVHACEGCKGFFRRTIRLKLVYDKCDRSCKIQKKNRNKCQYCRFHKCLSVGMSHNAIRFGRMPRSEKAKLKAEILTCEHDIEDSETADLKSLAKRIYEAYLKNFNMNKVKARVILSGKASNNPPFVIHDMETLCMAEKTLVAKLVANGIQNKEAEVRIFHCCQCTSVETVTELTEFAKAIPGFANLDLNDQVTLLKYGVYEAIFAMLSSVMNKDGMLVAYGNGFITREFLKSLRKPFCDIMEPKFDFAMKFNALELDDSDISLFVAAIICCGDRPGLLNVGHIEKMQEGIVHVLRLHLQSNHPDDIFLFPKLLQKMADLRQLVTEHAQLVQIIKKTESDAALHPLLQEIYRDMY

Assay [7] concerns the target human Retinoic Acid Receptor gamma (RARg), RARG (gene 5916) (UniProt P13631). Kind of assay: ATG_RARg_TRANS: Attagene TRANS-FACTORIAL HepG2 Assay for human Retinoic Acid Receptor gamma (RARg) (AID 2283009; active means hit-call score of the fitted dose curve at least 0.9, where 1 is the maximum). The method in brief: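 HepG2 cells transiently transfected with multiplexed reporter units expressing chimeric RARg-GAL4 and GAL4-UAS-driven reporters; 24 h compound exposure. Reporter mRNA quantified by RT-PCR with fluorescent labelling and capillary electrophoresis; gain-of-signal fitted relative to DMSO baseline.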

Assay [8] in a line: ATG_NRF2_ARE_CIS: Attagene CIS-FACTORIAL HepG2 Assay for human Nuclear Factor Erythroid 2 Related Factor 2 (NFR2) response to Antioxidant Response Elements (ARE) (AID 2282992).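 On AC50: reporter mRNA level measured by RT-PCR and capillary electrophoresis fluorescence.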 As to conditions: HepG2 Attagene ARE/NRF2 reporter, transcription factor activity; actives raise or lower the signal. The essentials:
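Transient MRTU transfection of HepG2; 24 h compound exposure; TriZol RNA, RT with oligo(dT), PCR, 6-FAM primer extension, HpaI cut, CE. Bidirectional fit vs DMSO.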

Assay [9] deals with Peroxisome proliferator-activated receptor gamma (Homo sapiens) (UniProt P37231). Kind of assay: ATG_PPARg_TRANS: Attagene TRANS-FACTORIAL HepG2 Assay for human Peroxisome Proliferator-activated Receptor-gamma (PPARg) (AID 2283007; active means hit-call score of the fitted dose curve at least 0.9, where 1 is the maximum). The essentials: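 Gain-of-signal endpoint relative to DMSO, derived from reporter mRNA levels quantified by RT-PCR and capillary electrophoresis. Cells were HepG2 transiently expressing a chimeric NR-Gal4 construct with GAL4-UAS reporters, exposed to chemicals for 24 h.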
Chain of Peroxisome proliferator-activated receptor gamma (Homo sapiens) (P37231 whole entry, looked up, the tested form may be a part): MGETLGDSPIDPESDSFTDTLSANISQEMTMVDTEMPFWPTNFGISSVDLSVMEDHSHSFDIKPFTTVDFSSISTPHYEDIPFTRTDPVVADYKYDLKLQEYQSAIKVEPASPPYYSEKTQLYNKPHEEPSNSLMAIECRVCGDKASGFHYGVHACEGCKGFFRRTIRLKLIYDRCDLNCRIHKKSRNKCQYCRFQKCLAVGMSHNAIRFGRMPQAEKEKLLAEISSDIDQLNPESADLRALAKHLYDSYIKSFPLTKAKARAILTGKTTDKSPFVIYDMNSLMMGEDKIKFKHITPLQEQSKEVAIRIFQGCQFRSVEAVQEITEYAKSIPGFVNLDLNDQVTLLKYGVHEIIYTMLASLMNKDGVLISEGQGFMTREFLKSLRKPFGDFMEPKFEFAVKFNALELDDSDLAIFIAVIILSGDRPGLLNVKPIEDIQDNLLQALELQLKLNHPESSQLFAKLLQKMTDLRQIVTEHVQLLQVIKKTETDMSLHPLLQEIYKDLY

Assay [10] deals with Nuclear receptor subfamily 1 group I member 2 (Homo sapiens) (UniProt O75469). Put plainly: ATG_PXR_TRANS: Attagene TRANS-FACTORIAL HepG2 Assay for human Pregnane X Receptor (PXR) (AID 2283008; active means hit-call score of the fitted dose curve at least 0.9, where 1 is the maximum). The method in brief:
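Read-out is fluorescence of labelled reporter cDNA fragments separated by capillary electrophoresis after RT-PCR and HpaI digestion. Source: HepG2 cells carrying PXR-GAL4/UAS reporter constructs, treated 24 h; activity fitted upward relative to DMSO.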

In assay [11] the target is human RAR-related Orphan Receptor beta (RORb), RORB (gene 6096) (UniProt Q92753). Kind of assay: ATG_RORb_TRANS: Attagene TRANS-FACTORIAL HepG2 Assay for human RAR-related Orphan Receptor beta (RORb) (AID 2283010; active means hit-call score of the fitted dose curve at least 0.9, where 1 is the maximum). The method in brief:
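HepG2 cells were transiently transfected with multiplexed GAL4-UAS reporter units expressing chimeric nuclear receptor–GAL4 proteins, then dosed for 24 h. Reporter mRNA was quantified by RT-PCR with fluorescent labelling and capillary electrophoresis; gain of signal was fitted relative to DMSO.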

Assay [12] has as its target Retinoic acid receptor alpha (Homo sapiens) (UniProt P10276). Kind of assay: ATG_RARa_TRANS: Attagene TRANS-FACTORIAL HepG2 Assay for human Retinoic Acid Receptor alpha (RARa) (AID 2283005; active means hit-call score of the fitted dose curve at least 0.9, where 1 is the maximum). The essentials: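 HepG2 transiently transfected with multiplex GAL4-UAS reporter units including a human RARa–GAL4 chimera; 24 h compound exposure. Reporter mRNA quantified by RT-PCR, 6-FAM labeling and capillary electrophoresis; gain of signal versus DMSO.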

The target of assay [13] is human Peroxisome Proliferator-activated Receptor delta (PPARd), PPARD (gene 5467) (UniProt Q03181). Put plainly: ATG_PPARd_TRANS: Attagene TRANS-FACTORIAL HepG2 Assay for human Peroxisome Proliferator-activated Receptor delta (PPARd) (AID 2283002; active means hit-call score of the fitted dose curve at least 0.9, where 1 is the maximum). The method in brief: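 Fluorescence from capillary electrophoresis of labelled RT-PCR reporter fragments gives the signal; DMSO sets baseline. Cells: HepG2 transiently carrying GAL4-UAS reporter units plus chimeric nuclear receptor-Gal4 proteins, exposed to chemicals for 24 h.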
Chain of human Peroxisome Proliferator-activated Receptor delta (PPARd), PPARD (gene 5467) (Q03181 whole entry, looked up, the tested form may be a part): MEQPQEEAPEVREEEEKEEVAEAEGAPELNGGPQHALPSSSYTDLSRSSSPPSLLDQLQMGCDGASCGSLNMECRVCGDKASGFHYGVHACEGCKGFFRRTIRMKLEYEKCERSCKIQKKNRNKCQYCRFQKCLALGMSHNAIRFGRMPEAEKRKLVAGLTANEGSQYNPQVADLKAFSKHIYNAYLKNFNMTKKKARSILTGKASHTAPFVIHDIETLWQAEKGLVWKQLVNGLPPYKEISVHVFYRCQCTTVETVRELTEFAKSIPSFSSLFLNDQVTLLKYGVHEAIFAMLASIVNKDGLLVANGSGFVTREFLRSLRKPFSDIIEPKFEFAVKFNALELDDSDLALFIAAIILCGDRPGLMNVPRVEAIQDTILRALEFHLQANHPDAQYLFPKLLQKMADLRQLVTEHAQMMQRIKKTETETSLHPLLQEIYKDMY

In assay [14] the target is human RAR-related Orphan Receptor gamma (RORg), RORC (gene 6097) (UniProt P51449). Put plainly: ATG_RORg_TRANS: Attagene TRANS-FACTORIAL HepG2 Assay for human RAR-related Orphan Receptor gamma (RORg) (AID 2283011; active means hit-call score of the fitted dose curve at least 0.9, where 1 is the maximum). The essentials: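 Reporter transcripts from a transfected RORg-GAL4 chimera in HepG2 cells were quantified 24 h after dosing by RT-PCR, 6-FAM labelling, HpaI digestion and capillary electrophoresis; increases over DMSO baseline were fitted.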
Chain of human RAR-related Orphan Receptor gamma (RORg), RORC (gene 6097) (P51449 whole entry, looked up, the tested form may be a part): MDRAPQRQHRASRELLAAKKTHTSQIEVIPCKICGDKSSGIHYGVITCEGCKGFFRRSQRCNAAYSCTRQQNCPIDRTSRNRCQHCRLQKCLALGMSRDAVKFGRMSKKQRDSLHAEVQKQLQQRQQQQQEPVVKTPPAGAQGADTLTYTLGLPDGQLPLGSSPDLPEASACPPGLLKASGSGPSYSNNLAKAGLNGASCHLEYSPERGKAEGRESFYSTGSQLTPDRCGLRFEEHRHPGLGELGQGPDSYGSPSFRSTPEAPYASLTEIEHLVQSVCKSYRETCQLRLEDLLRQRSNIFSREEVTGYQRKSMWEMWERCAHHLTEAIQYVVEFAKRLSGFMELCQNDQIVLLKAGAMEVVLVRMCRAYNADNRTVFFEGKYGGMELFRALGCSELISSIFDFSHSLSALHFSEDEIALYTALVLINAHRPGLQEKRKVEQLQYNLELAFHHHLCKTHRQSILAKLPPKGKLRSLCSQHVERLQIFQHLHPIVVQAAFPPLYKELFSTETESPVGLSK

Assay [15] can be described thus: BSK_3C_uPAR: BioMAP Diversity Plus: 3C Assay for Urokinase-type plasminogen activator receptor (uPAR) Biomarker Activity (AID 2282998). As to conditions: BioMAP 3C HUVEC, uPAR biomarker ELISA; actives raise or lower the signal. The essentials: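 Values derive from bidirectional curve fitting relative to DMSO, which served as baseline of activity. uPAR was measured by ELISA in human umbilical vein endothelial primary cultures 24 h after compound addition.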
For orientation: In an ELISA, binding on a coated surface is turned into a signal by an enzyme label.

Assay [16] in a line: BSK_3C_VCAM1: BioMAP Diversity Plus: 3C Assay for Vascular cell adhesion molecule 1 (VCAM1) Biomarker Activity (AID 2282999). Particulars: BioMAP 3C HUVEC, VCAM1 ELISA, cytokine-stimulated; actives raise or lower the signal. The method in brief: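 Human umbilical vein endothelial cells (3C system), biomarker read by ELISA 24 h after dosing; bidirectional fit against DMSO baseline. Cytotoxicity tracked by SRB total-protein staining in parallel cultures at biomarker time.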

A short description of assay [17]: BSK_4H_Eotaxin3: BioMAP Diversity Plus: 4H Assay for Eotaxin 3 Biomarker Activity (AID 2283000). As to conditions: primary human endothelial cells (HUVEC); actives raise or lower the signal. The essentials:
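Human umbilical vein endothelial cells (BSK_4H system) dosed with test chemical; Eotaxin-3 (CCL26) measured by ELISA 24 h after dosing. Bidirectional curve fitting relative to DMSO negative control as baseline.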

Read-out in assay [18]: Intercellular Adhesion Molecule 1 (ICAM1), ICAM1 (gene 3383)
Kind of assay: BSK_3C_ICAM1: BioMAP Diversity Plus: 3C Assay for Intercellular Adhesion Molecule 1 (ICAM1) Biomarker Activity (AID 2283003). As to conditions: primary human endothelial cells (HUVEC); actives raise or lower the signal. The essentials: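 Primary human umbilical vein endothelial cells in the BioMAP 3C system were exposed to chemicals for 24 h, then ICAM-1 was quantified by ELISA. Activity was fitted bidirectionally against the DMSO negative control baseline.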

Chain of human RAR-related Orphan Receptor beta (RORb), RORB (gene 6096) (Q92753 whole entry, looked up, the tested form may be a part): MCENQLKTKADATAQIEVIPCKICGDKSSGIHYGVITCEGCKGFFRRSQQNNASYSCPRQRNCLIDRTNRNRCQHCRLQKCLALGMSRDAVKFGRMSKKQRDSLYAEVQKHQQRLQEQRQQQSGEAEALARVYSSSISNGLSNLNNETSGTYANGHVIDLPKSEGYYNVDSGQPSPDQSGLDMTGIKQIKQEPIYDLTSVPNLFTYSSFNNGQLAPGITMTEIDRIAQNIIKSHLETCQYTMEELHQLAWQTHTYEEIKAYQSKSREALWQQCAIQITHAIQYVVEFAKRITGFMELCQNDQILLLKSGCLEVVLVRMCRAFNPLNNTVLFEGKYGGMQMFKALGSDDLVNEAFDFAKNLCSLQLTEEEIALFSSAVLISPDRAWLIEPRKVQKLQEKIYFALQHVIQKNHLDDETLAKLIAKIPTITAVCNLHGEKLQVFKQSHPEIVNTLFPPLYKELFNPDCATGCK
Chain of Cellular tumor antigen p53 (Homo sapiens) (P04637 whole entry, looked up): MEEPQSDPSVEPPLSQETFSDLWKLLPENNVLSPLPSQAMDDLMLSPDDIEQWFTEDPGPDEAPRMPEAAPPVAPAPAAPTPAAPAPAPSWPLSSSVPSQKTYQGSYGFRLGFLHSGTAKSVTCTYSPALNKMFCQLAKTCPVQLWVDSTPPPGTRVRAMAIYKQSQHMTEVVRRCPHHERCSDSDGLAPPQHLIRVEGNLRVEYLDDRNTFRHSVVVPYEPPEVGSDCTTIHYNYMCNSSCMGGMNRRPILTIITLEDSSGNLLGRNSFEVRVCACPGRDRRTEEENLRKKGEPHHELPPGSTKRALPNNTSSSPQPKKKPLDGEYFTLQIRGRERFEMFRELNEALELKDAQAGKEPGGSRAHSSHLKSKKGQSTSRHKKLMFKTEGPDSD
Chain of Nuclear receptor subfamily 1 group I member 2 (Homo sapiens) (O75469 whole entry, looked up, the tested form may be a part): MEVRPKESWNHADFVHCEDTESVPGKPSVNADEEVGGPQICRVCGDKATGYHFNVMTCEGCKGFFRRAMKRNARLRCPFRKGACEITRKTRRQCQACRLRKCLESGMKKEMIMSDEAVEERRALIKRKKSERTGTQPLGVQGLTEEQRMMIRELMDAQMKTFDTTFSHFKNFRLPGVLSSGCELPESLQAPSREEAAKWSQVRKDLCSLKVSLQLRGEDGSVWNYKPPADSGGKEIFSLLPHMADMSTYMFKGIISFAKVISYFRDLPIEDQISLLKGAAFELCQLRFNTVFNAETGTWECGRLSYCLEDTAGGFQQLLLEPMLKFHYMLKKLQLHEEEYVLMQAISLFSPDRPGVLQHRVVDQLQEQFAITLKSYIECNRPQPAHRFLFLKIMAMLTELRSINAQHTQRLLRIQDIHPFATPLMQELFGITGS
Chain of human Retinoic Acid Receptor gamma (RARg), RARG (gene 5916) (P13631 whole entry, looked up, the tested form may be a part): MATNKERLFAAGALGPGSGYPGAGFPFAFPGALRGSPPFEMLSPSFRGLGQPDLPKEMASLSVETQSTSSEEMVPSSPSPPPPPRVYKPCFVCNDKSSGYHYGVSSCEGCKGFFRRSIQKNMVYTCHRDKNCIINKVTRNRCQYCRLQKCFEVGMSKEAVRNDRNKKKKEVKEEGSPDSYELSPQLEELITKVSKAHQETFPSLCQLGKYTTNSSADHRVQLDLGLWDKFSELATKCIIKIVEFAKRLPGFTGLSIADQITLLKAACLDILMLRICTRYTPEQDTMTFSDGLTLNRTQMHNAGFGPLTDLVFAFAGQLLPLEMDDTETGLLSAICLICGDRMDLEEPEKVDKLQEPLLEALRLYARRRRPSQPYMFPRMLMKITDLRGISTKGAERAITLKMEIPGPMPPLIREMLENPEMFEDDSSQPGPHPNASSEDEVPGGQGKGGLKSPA
Chain of Retinoic acid receptor alpha (Homo sapiens) (P10276 whole entry, looked up, the tested form may be a part): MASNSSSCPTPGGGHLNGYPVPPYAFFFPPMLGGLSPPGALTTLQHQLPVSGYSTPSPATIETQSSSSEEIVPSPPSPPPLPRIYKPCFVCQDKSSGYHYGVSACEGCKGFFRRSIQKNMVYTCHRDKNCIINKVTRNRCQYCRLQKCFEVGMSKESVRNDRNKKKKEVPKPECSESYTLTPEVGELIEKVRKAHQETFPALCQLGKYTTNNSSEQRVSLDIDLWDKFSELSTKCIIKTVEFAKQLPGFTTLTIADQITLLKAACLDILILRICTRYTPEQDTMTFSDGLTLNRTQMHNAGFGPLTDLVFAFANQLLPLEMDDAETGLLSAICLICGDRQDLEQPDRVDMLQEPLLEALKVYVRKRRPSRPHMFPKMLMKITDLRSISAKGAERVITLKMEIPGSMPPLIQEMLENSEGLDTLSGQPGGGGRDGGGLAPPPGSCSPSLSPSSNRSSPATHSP

`CC(CN1c2ccccc2Sc2ccccc21)N(C)C` (configuration not stated): the result in assay [1], in [2], in assay [3], in assay [6] and in assay [7] was inactive. Further, the AC50 was 38.8 µM (active) in [4] and 30.5 µM (active) in assay [5].
As to `C=C(C)C(=O)OCCOC(=O)CC(C)=O`, the call in assay [1], in assay [2], in assay [3], in assay [8], in assay [5] and in [6] was inactive. The outcome in assay [9], in [10] and in assay [11] was inactive.
As to `CCCCCCCCCCCCCCCC(=O)O`, the result in assay [1], in assay [2], in assay [3], in assay [4], in [5] and in assay [12] was inactive. In assay [11], the call was inactive. The AC50 in assay [6] is 26.5 µM (active).
For `COc1nc(C)nc(N)n1`, the result in [1], in [2], in assay [3], in [4], in [6] and in assay [9] was inactive. Further, the result in [10] and in assay [11] was inactive.
On to `O=C(Nc1ccccc1)c1cc([N+](=O)[O-])ccc1Cl`, for which the compound was called inactive in [1], in assay [2], in assay [3], in [6], in [13] and in assay [11]. In addition, the call in [14] was inactive. The AC50 in assay [8] was 34.6 µM (active); in assay [9], 19.8 µM (active); in assay [10], 3.82 µM (active).
Regarding `Cc1ccc2ccccc2n1`, the compound was classed as inactive in assay [1], in assay [2], in assay [3], in [8], in assay [5] and in [13]. The compound was classed as inactive in [12], in assay [9], in [10], in [7], in assay [11] and in assay [14].
`CC(C)c1ccc(C(C)C)cc1`: the result in assay [1], in [2], in assay [4], in assay [6], in assay [10] and in assay [11] was inactive. The AC50 was 162 µM (active) in assay [8]; 158 µM (active) in assay [5]; 31.6 µM (active) in [15]; 35.3 µM (active) in assay [16]; 36 µM (active) in assay [17]; 35.8 µM (active) in [18].
For the compound `CCC(O)CO` (configuration not stated), the compound was called inactive in [1], in assay [2], in assay [3], in [4], in [5] and in assay [6]. In addition, the compound was called inactive in assay [13] and in [10].
`CC(CC(C)(C)C)CC(C)(C)CC(C)(C)C` (configuration not stated): the result in assay [1], in assay [2], in [3], in assay [4], in assay [5] and in assay [13] was inactive. Further, the call in assay [9], in [11] and in assay [14] was inactive.
As for `CCCc1ccccc1O`, the compound was called inactive in assay [1], in assay [2], in assay [3], in [4], in [6] and in assay [10].
On to `CCCC(=O)C(C)=O`, for which the call in assay [1], in assay [2], in [3], in [4], in assay [5] and in assay [6] was inactive. The compound was classed as inactive in [10], in assay [11] and in assay [14].
Turning to `CCCCCCCCCCCCN(CCCCCCCCCCCC)CCCCCCCCCCCC`, the compound was classed as inactive in assay [1], in assay [2], in assay [3], in assay [8], in assay [6] and in [13]. The call in assay [9], in [10] and in [11] was inactive.
